High-throughput results from PubChem BioAssay.
Only some compounds are listed: those with a hit (about 3.1% of all), similar ones and a draw of the others.
PLK1 PBD inh: qHTS for Inhibitors of PLK1-PDB (polo-like kinase 1 - polo-box domain): Primary Screen; Potency, µM, for the others: max response, negative = inhibition, actives largely listed as inhibitors; 360,000 tested, 2.8% active; AID 720504, 2013; Serine/threonine-protein kinase PLK1 (Homo sapiens), P53350; Plk1 PBD binding of FITC phosphopeptide, fluorescence polarization; note: potency is the fitted concentration of half-maximal effect; series mostly up to about 57 µM; % is set by controls: 0 for no effect and ±100 for the full control effect; nearly all actives have a fitted effect of over 65% in size
TSHR antag: Antagonists of the Thyroid Stimulating Hormone Receptor: HTS campaign. Thyrotropin receptor (Homo sapiens), P16473. TSHR-expressing cells, TSH-stimulated cAMP HTRF, 2 h; hits give low values. activity change, negative = inhibition, % at 11.5 µM. 330,000 tested, 0.2% active;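 active = activity change below a set negative limit, meaning inhibition stronger than a set level, cut at about -70% in these data; inconclusive = activity change between two set negative limits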; note: % is set by controls: 0 for no effect and ±100 for the full control effect
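Inhibition of cAMP made by TSHR-expressing cells under TSH stimulation (4nM final, EC80; 2 h, 37 deg C) is quantified with a one-step lysis HTRF kit, anti-cAMP cryptate versus cAMP-d2.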
Vif-A3G inh: qHTS for Inhibitors of Vif-A3G Interactions: qHTS | DNA dC->dU-editing enzyme APOBEC-3G (Homo sapiens), Q9HC16 | HeLa A3G-eYFP + Vif (tagged APOBEC3G with the HIV-1 protein that degrades it), YFP fluorescence, overnight | Potency, µM (top dose mostly 46.1 µM), inactives show at the top dose activity, negative = active, hits mostly inhibitors | 410,000 tested, 0.076% active; note: potency is the fitted concentration of half-maximal effect; % is set by controls: 0 for no effect and ±100 for the full control effect; nearly all actives have a fitted effect of over 60% in size
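Read-out is eYFP fluorescence (Ex 488/Em 500-530) from Vif-expressing HeLa A3G-eYFP cells; more signal means A3G escaped Vif-mediated degradation. Cells plated overnight, compound pinned in, incubated overnight at 37 deg C.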
Vif-APOBEC3F blk: qHTS for Inhibitors of Vif-A3F Interactions: qHTS | HeLa A3F-eYFP + Vif (tagged APOBEC3F with the HIV-1 protein that degrades it), YFP fluorescence increase | Potency, µM (highest dose often 46.1 µM), for inactives: top-dose activity, negative = active | 390,000 tested, 0.2% active | AID 602313, 2012; note: potency is the fitted concentration of half-maximal effect; % of control where 0% means no effect; nearly all actives have a fitted effect of over 65% in size
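HeLa cells stably expressing Vif plus C-terminally eYFP-tagged A3F were seeded, incubated overnight at 37 deg C, dosed with compound, incubated overnight again at 37 deg C. Yellow fluorescence (Ex 488/Em 500-530) reported blocked Vif-mediated A3F-eYFP degradation.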
VDR inhibitor: Inhibitors of the vitamin D receptor (VDR): qHTS; 400,000 tested, 0.93% active; Potency, µM, for the others: max response, negative = inhibition, usual class: inhibitors; VDR-SRC2-3 peptide fluorescence polarization, 2 h; Vitamin D3 receptor (Homo sapiens), P11473; note: potency is the fitted concentration of half-maximal effect; % is set by controls: 0 for no effect and ±100 for the full control effect
Target sequence (P11473 whole entry, looked up): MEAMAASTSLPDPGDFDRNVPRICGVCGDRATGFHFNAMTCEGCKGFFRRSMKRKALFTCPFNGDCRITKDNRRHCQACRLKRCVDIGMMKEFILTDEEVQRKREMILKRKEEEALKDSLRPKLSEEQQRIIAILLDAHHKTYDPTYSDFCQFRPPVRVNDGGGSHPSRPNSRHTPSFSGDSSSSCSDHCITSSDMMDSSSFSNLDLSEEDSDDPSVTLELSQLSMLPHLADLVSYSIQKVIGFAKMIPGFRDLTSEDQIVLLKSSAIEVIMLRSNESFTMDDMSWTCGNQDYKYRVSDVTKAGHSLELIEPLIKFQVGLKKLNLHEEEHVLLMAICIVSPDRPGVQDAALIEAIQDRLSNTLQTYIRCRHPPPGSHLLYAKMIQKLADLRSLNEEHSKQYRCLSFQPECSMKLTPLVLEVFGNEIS
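Inhibition of the VDR/SRC2-3 peptide interaction is quantified by fluorescence polarization. Compounds (23 nl, pintool) incubate with the reagents for 2 hours at ambient room temperature.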
VDR confirm: qHTS for Inhibitors of the vitamin D receptor (VDR): Hit Validation in Primary Screen | 840 tested, 89% active | Potency, µM, actives largely listed as inhibitors | VDR-coactivator inhibition assay, qHTS confirmation | AID 602199, 2012 | shares compounds with VDR inhibitor; note: potency is the fitted concentration of half-maximal effect
VDR FP: qHTS for Inhibitors of the vitamin D receptor (VDR): Hit Validation using a Fluorescein Assay. shares compounds with VDR inhibitor. VDR-coactivator binding, fluorescein fluorescence polarization. Potency, µM (series often up to 57.1 µM), for the others: at the highest dose activity change, negative = inhibition, usual class: inhibitors. AID 602200, 2012. 840 tested, 48% active; note: potency is the fitted concentration of half-maximal effect
VDR bla reporter: qHTS for Inhibitors of the vitamin D receptor (VDR): Hit Validation using a Beta-Lactamase Assay; shares compounds with VDR inhibitor; VDR beta-lactamase reporter cells, FRET ratio; cells co-treated with VDR agonist LG190178; Potency, µM (top dose mostly 46.1 µM), without a hit: at the top dose activity change, negative = inhibition, actives largely listed as inhibitors; 840 tested, 23% active; AID 602202, 2012; note: potency is the fitted concentration of half-maximal effect; % is set by controls: 0 for no effect and ±100 for the full control effect
VDR viability: qHTS for Inhibitors of the vitamin D receptor (VDR): Hit Validation using a Cytotoxicity Assay. shares compounds with VDR inhibitor. cytotoxicity counter-screen, cell viability, qHTS. Potency, µM (titrated, usually from 48.3 µM), inactives show at the top dose activity change, negative = cytotoxicity, usual class: cytotoxic. 840 tested, 18% active;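 note: potency is the fitted concentration of half-maximal effect; plate controls were DMSO for no effect and high-concentration cycloheximide for full effect; nearly all actives have a fitted effect of over 75% in size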
* hit, by the source's call; ? = inconclusive; nt = no result given. Unless noted, calls come from the whole dose curve; as a rule, active = well fitted curve in the direction sought with a large enough effect; inconclusive = small, poorly fitted or top-dose-only effect, or another doubt; inactive = no such curve, though single readings can be large; an effect the other way counts as inactive or inconclusive.

SMILES	PLK1 PBD inh	TSHR antag	Vif-A3G inh	Vif-APOBEC3F blk	VDR inhibitor	VDR confirm	VDR FP	VDR bla reporter	VDR viability
O=C(O)CN1C(=O)/C(=C\C(Br)=C\c2ccccc2)SC1=S	6µM*	-1	?	-13%	35µM*	?	18%	?	?
O=C(CSc1ccccc1)Nc1nnc(COc2ccc(Cl)cc2)s1	2.7µM*	-11	0%	-22%	40µM*	3*	?	18%	24%
Nc1nc(Nc2ccccc2F)sc1C(=O)c1ccc(Cl)cc1	nt	nt	-2%	3%	-7%	nt	nt	nt	nt
Clc1ccc(Cl)c(-c2nn3c(COc4ccccc4)nnc3s2)c1	5.3µM*	-1	1%	0%	?	11*	7.1µM*	-15%	-27%
Cc1cc(C(Br)(Br)Br)nc2ccccc12	nt	nt	-17%	nt	nt	14*	14µM*	13µM*	17µM*
Cc1ccc(NN2C(=O)C=C(c3ccccc3)C2=O)cc1	8.4µM*	-2	?	0%	25µM*	8.4*	?	?	-2%
Cc1ccc(C(C[N+](=O)[O-])Sc2ccc(N)cc2)cc1 (stereo not given)	6.7µM*	21	-17%	4%	13µM*	7.5*	?	?	?
O=C(CSc1nnc(-c2ccccc2)c(-c2ccccc2)n1)Nc1ccccc1Cl	nt	nt	3%	-6%	6%	nt	nt	nt	nt
O=C(/C=C/c1ccc(OCc2ccccc2)c(OCc2ccccc2)c1)c1cccnc1	-10%	31	-10%	-6%	?	7.1*	4µM*	-14%	-5%
O=C(Nc1ccccc1)c1nc(S(=O)(=O)Cc2ccccc2F)ncc1Cl	nt	nt	-12%	nt	nt	2.5*	2.5µM*	3.3µM*	13µM*
Cc1ccc(CSC2=NS(=O)(=O)c3ccccc32)cc1	nt	nt	-20%	nt	32µM*	14*	8.9µM*	-7%	-7%
Cn1c(=O)n(Cc2ccccc2)c2ccccc21	1%	1	0%	1%	7%	nt	nt	nt	nt
COc1cccc(C(=O)Oc2ccccc2/C=C\C(=O)c2cc3ccccc3o2)c1	-13%	-22	?	1%	?	2.8*	3.2µM*	?	-22%
CN(C)/C=N/c1nc2c(ncn2C2CC(O)C(CO)O2)c(=O)[nH]1 (stereo not given)	nt	nt	-1%	nt	9%	nt	nt	nt	nt
CN1CCN(S(=O)(=O)c2ccc(Cl)s2)CC1	2%	-6	4%	2%	9%	nt	nt	nt	nt
Nc1nc(-c2nn(Cc3ccccc3F)c3ncccc23)ncc1C1CC1	nt	nt	nt	nt	-14%	nt	nt	nt	nt
COC(=O)c1sccc1NC(=O)CN(C)NS(=O)(=O)c1ccc(Cl)cc1	-22%	20	-7%	0%	-4%	nt	nt	nt	nt
COc1ccccc1NC(=S)N(CCCN1CCOCC1)Cc1cn(C)c2ccccc12	?	-2	-1%	0%	-14%	nt	nt	nt	nt
COc1ccc2c(c1O)-c1ccccc1CCN(C)C2	-2%	16	2%	-6%	-10%	nt	nt	nt	nt
COc1ccc(SCC(Cc2ccccc2)N2CCN(CC(C)C)CCC2=O)cc1 (stereo not given)	nt	nt	?	nt	?	7.9*	?	4%	23%
